# Positions count from the first letter of the chain named.
# Assays:
# Experiment in all cases: PBM; 200 nM protein, PBS
# Conditions in all cases: dsDNA, one strand shown
# HOXA4 [1] = target: HOXA4 (Homo sapiens, UniProt Q00056 201-287, W262R)
# HOXC9 [2] = target: HOXC9 (Homo sapiens, UniProt P31274 178-260, K195R)
# HOXA2 [3] = target: HOXA2 (Homo sapiens, UniProt O43364 129-215, R185T)
# HOXA4 [4] = target: HOXA4 (Homo sapiens, UniProt Q00056 201-287, R217L)
# HOXC9 [5] = target: HOXC9 (Homo sapiens, UniProt P31274 178-260)
# HOXC9 [6] = target: HOXC9 (Homo sapiens, UniProt P31274 178-260, R193K)
# HOXA2 [7] = target: HOXA2 (Homo sapiens, UniProt O43364 129-215, R185K)
# HOXA4 [8] = target: HOXA4 (Homo sapiens, UniProt Q00056 201-287)
# HOXA2 [9] = target: HOXA2 (Homo sapiens, UniProt O43364 129-215, Y150S)
# HOXA2 [10] = target: HOXA2 (Homo sapiens, UniProt O43364 129-215)
# HOXC10 [11] = target: HOXC10 (Homo sapiens, UniProt Q9NYD6 254-340)
# PRRX1 [12] = target: PRRX1 (Homo sapiens, UniProt P54821 80-166, F113S)
# HOXC10 [13] = target: HOXC10 (Homo sapiens, UniProt Q9NYD6 254-340, K271E)
# HOXA4 [14] = target: HOXA4 (Homo sapiens, UniProt Q00056 201-287, W262F)
# PRRX1 [15] = target: PRRX1 (Homo sapiens, UniProt P54821 80-166)
# SIX6 [16] = target: T1, SIX6 (Homo sapiens, UniProt O95475 114-200, T165P)
# T1 sequence: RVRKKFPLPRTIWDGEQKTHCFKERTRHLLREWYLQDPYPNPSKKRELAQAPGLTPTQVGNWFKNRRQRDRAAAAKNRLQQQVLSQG
# SIX6 [17] = target: T2, SIX6 (Homo sapiens, UniProt O95475 114-200, T139Q)
# T2 sequence: T1 sequence with T26Q, P52T
# HOXB6 [18] = target: HOXB6 (Homo sapiens, UniProt P17509 132-218, K202E)
# ALX1 [19] = target: ALX1 (Homo sapiens, UniProt Q15699 118-204, L144V)
# ALX3 [20] = target: ALX3 (Homo sapiens, UniProt O95076 139-225, N203Q)
# ALX1 [21] = target: ALX1 (Homo sapiens, UniProt Q15699 118-204, L144R)
# ALX3 [22] = target: ALX3 (Homo sapiens, UniProt O95076 139-225)
# ALX3 [23] = target: ALX3 (Homo sapiens, UniProt O95076 139-225, L168Q)
# HOXC9 [24] = target: HOXC9 (Homo sapiens, UniProt P31274 178-260, R222W)
# ALX3 [25] = target: ALX3 (Homo sapiens, UniProt O95076 139-225, L168V)
# ALX1 [26] = target: ALX1 (Homo sapiens, UniProt Q15699 118-204)
# ALX3 [27] = target: ALX3 (Homo sapiens, UniProt O95076 139-225, N203S)
# HOXB6 [28] = target: HOXB6 (Homo sapiens, UniProt P17509 132-218)
# ALX4 [29] = target: ALX4 (Homo sapiens, UniProt Q9H161 200-286)
# ALX4 [30] = target: ALX4 (Homo sapiens, UniProt Q9H161 200-286, Q225E)
# PAX4 [31] = target: T3, PAX4 (Homo sapiens, UniProt O43316 9-242, R200K)
# T3 sequence: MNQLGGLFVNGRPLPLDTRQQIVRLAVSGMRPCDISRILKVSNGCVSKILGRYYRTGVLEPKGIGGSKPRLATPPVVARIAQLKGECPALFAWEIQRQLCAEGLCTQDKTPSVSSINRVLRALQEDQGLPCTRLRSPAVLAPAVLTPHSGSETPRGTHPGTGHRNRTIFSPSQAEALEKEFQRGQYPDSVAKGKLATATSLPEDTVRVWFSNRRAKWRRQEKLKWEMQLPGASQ
# PAX4 [32] = target: T4, PAX4 (Homo sapiens, UniProt O43316 9-242)
# T4 sequence: T3 sequence with K192R
# PAX4 [33] = target: T5, PAX4 (Homo sapiens, UniProt O43316 9-242, R200Q)
# T5 sequence: T3 sequence with K192Q
# PAX4 [34] = target: T6, PAX4 (Homo sapiens, UniProt O43316 9-242, F177V)
# T6 sequence: T3 sequence with F169V, K192R
# PAX4 [35] = target: T7, PAX4 (Homo sapiens, UniProt O43316 9-242, F177Y)
# T7 sequence: T3 sequence with F169Y, K192R
# PAX4 [36] = target: T8, PAX4 (Homo sapiens, UniProt O43316 9-242, R227W)
# T8 sequence: T3 sequence with K192R, R219W
# Chain of HOXA4 (Homo sapiens, UniProt Q00056 201-287, R217L) (Q00056 201-287 R217L): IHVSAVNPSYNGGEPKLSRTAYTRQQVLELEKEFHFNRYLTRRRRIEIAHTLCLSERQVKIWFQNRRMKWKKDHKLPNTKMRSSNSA
# Chain of HOXA4 (Homo sapiens, UniProt Q00056 201-287, W262F) (Q00056 201-287 W262F): as the sequence (Q00056 201-287 R217L) above, with L17R, W62F counted along it
# Chain of HOXA4 (Homo sapiens, UniProt Q00056 201-287, W262R) (Q00056 201-287 W262R): as the sequence (Q00056 201-287 R217L) above, with L17R, W62R counted along it
# Chain of HOXA4 (Homo sapiens, UniProt Q00056 201-287) (Q00056 201-287): as the sequence (Q00056 201-287 R217L) above, with L17R counted along it
# Chain of HOXC9 (Homo sapiens, UniProt P31274 178-260, K195R) (P31274 178-260 K195R): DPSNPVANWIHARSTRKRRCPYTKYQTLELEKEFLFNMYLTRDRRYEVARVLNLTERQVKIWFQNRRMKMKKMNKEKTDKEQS
# Chain of HOXC9 (Homo sapiens, UniProt P31274 178-260) (P31274 178-260): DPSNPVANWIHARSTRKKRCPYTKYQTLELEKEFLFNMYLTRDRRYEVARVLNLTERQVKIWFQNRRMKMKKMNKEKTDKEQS
# Chain of HOXC9 (Homo sapiens, UniProt P31274 178-260, R193K) (P31274 178-260 R193K): as the sequence (P31274 178-260) above, with R16K counted along it
# Chain of ALX4 (Homo sapiens, UniProt Q9H161 200-286, Q225E) (Q9H161 200-286 Q225E): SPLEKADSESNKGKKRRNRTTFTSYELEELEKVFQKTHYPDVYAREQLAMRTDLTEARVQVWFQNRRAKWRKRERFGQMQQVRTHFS
# Chain of ALX4 (Homo sapiens, UniProt Q9H161 200-286) (Q9H161 200-286): as the sequence (Q9H161 200-286 Q225E) above, with E26Q counted along it
# Chain of HOXA2 (Homo sapiens, UniProt O43364 129-215, R185K) (O43364 129-215 R185K): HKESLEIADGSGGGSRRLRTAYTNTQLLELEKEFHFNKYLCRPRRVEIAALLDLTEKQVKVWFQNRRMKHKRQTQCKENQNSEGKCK
# Chain of ALX3 (Homo sapiens, UniProt O95076 139-225, L168Q) (O95076 139-225 L168Q): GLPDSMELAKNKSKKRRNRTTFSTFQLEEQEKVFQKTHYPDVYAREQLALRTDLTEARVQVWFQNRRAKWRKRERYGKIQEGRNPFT
# Chain of HOXA2 (Homo sapiens, UniProt O43364 129-215) (O43364 129-215): as the sequence (O43364 129-215 R185K) above, with K57R counted along it
# Chain of HOXC9 (Homo sapiens, UniProt P31274 178-260, R222W) (P31274 178-260 R222W): as the sequence (P31274 178-260) above, with R45W counted along it
# Chain of ALX3 (Homo sapiens, UniProt O95076 139-225) (O95076 139-225): as the sequence (O95076 139-225 L168Q) above, with Q30L counted along it
# Chain of PRRX1 (Homo sapiens, UniProt P54821 80-166, F113S) (P54821 80-166 F113S): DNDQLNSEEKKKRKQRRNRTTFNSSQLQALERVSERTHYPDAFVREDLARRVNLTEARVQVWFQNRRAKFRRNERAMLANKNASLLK
# Chain of PRRX1 (Homo sapiens, UniProt P54821 80-166) (P54821 80-166): as the sequence (P54821 80-166 F113S) above, with S34F counted along it
# Chain of ALX1 (Homo sapiens, UniProt Q15699 118-204, L144R) (Q15699 118-204 L144R): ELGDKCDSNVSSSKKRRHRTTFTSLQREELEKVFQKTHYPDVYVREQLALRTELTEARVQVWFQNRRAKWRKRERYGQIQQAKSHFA
# Chain of ALX3 (Homo sapiens, UniProt O95076 139-225, N203S) (O95076 139-225 N203S): as the sequence (O95076 139-225 L168Q) above, with Q30L, N65S counted along it
# Chain of ALX1 (Homo sapiens, UniProt Q15699 118-204, L144V) (Q15699 118-204 L144V): as the sequence (Q15699 118-204 L144R) above, with R27V counted along it
# Chain of HOXB6 (Homo sapiens, UniProt P17509 132-218) (P17509 132-218): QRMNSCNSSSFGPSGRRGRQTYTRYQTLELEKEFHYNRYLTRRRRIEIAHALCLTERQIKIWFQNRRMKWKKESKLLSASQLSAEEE
# Chain of HOXB6 (Homo sapiens, UniProt P17509 132-218, K202E) (P17509 132-218 K202E): as the sequence (P17509 132-218) above, with K71E counted along it
# Chain of HOXC10 (Homo sapiens, UniProt Q9NYD6 254-340, K271E) (Q9NYD6 254-340 K271E): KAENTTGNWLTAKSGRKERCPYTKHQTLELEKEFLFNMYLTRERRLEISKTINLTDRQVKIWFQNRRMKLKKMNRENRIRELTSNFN
# Chain of HOXC10 (Homo sapiens, UniProt Q9NYD6 254-340) (Q9NYD6 254-340): as the sequence (Q9NYD6 254-340 K271E) above, with E18K counted along it
# Chain of ALX1 (Homo sapiens, UniProt Q15699 118-204) (Q15699 118-204): as the sequence (Q15699 118-204 L144R) above, with R27L counted along it
# Chain of ALX3 (Homo sapiens, UniProt O95076 139-225, L168V) (O95076 139-225 L168V): as the sequence (O95076 139-225 L168Q) above, with Q30V counted along it
# Chain of ALX3 (Homo sapiens, UniProt O95076 139-225, N203Q) (O95076 139-225 N203Q): as the sequence (O95076 139-225 L168Q) above, with Q30L, N65Q counted along it
# Chain of HOXA2 (Homo sapiens, UniProt O43364 129-215, Y150S) (O43364 129-215 Y150S): as the sequence (O43364 129-215 R185K) above, with Y22S, K57R counted along it
# Chain of HOXA2 (Homo sapiens, UniProt O43364 129-215, R185T) (O43364 129-215 R185T): as the sequence (O43364 129-215 R185K) above, with K57T counted along it
sequence,measurement,setting,value
ATGAATGA,binding signal,HOXA4 [1],"10.2 upbm affinity estimate (log intensity, higher = more binding, comparable within an allelic series)"
same,binding signal,HOXC9 [2],"11.2 upbm affinity estimate (log intensity, higher = more binding, comparable within an allelic series)"
same,binding signal,HOXA2 [3],"9.4 upbm affinity estimate (log intensity, higher = more binding, comparable within an allelic series)"
same,binding signal,HOXA4 [4],"11.1 upbm affinity estimate (log intensity, higher = more binding, comparable within an allelic series)"
same,binding signal,HOXC9 [5],"11 upbm affinity estimate (log intensity, higher = more binding, comparable within an allelic series)"
same,binding signal,HOXC9 [6],"11.2 upbm affinity estimate (log intensity, higher = more binding, comparable within an allelic series)"
same,binding signal,HOXA2 [7],"11.9 upbm affinity estimate (log intensity, higher = more binding, comparable within an allelic series)"
same,binding signal,HOXA4 [8],"11.5 upbm affinity estimate (log intensity, higher = more binding, comparable within an allelic series)"
same,binding signal,HOXA2 [9],"10.9 upbm affinity estimate (log intensity, higher = more binding, comparable within an allelic series)"
same,binding signal,HOXA2 [10],"9.56 upbm affinity estimate (log intensity, higher = more binding, comparable within an allelic series)"
GAGGTTGC,binding signal,HOXA4 [1],"9.8 upbm affinity estimate (log intensity, higher = more binding, comparable within an allelic series)"
same,binding signal,HOXC10 [11],"9.94 upbm affinity estimate (log intensity, higher = more binding, comparable within an allelic series)"
same,binding signal,PRRX1 [12],"9.19 upbm affinity estimate (log intensity, higher = more binding, comparable within an allelic series)"
same,binding signal,HOXA4 [4],"9.7 upbm affinity estimate (log intensity, higher = more binding, comparable within an allelic series)"
same,binding signal,HOXA4 [8],"9.69 upbm affinity estimate (log intensity, higher = more binding, comparable within an allelic series)"
same,binding signal,HOXC10 [13],"9.96 upbm affinity estimate (log intensity, higher = more binding, comparable within an allelic series)"
same,binding signal,HOXA4 [14],"9.89 upbm affinity estimate (log intensity, higher = more binding, comparable within an allelic series)"
same,binding signal,PRRX1 [15],"8.94 upbm affinity estimate (log intensity, higher = more binding, comparable within an allelic series)"
GATCCCCC,binding signal,HOXA4 [1],"9.9 upbm affinity estimate (log intensity, higher = more binding, comparable within an allelic series)"
same,binding signal,SIX6 [16],"9.3 upbm affinity estimate (log intensity, higher = more binding, comparable within an allelic series)"
same,binding signal,HOXA4 [4],"9.87 upbm affinity estimate (log intensity, higher = more binding, comparable within an allelic series)"
same,binding signal,SIX6 [17],"11.1 upbm affinity estimate (log intensity, higher = more binding, comparable within an allelic series)"
same,binding signal,HOXA4 [8],"9.93 upbm affinity estimate (log intensity, higher = more binding, comparable within an allelic series)"
same,binding signal,HOXA4 [14],"9.82 upbm affinity estimate (log intensity, higher = more binding, comparable within an allelic series)"
CCGGACGG,binding signal,HOXA4 [1],"9.78 upbm affinity estimate (log intensity, higher = more binding, comparable within an allelic series)"
same,binding signal,HOXC9 [2],"9.56 upbm affinity estimate (log intensity, higher = more binding, comparable within an allelic series)"
same,binding signal,HOXB6 [18],"8.96 upbm affinity estimate (log intensity, higher = more binding, comparable within an allelic series)"
same,binding signal,HOXA4 [4],"9.81 upbm affinity estimate (log intensity, higher = more binding, comparable within an allelic series)"
same,binding signal,HOXC9 [5],"9.65 upbm affinity estimate (log intensity, higher = more binding, comparable within an allelic series)"
same,binding signal,ALX1 [19],"6.5 upbm affinity estimate (log intensity, higher = more binding, comparable within an allelic series)"
same,binding signal,ALX3 [20],"7.77 upbm affinity estimate (log intensity, higher = more binding, comparable within an allelic series)"
same,binding signal,HOXC9 [6],"9.6 upbm affinity estimate (log intensity, higher = more binding, comparable within an allelic series)"
same,binding signal,ALX1 [21],"6.53 upbm affinity estimate (log intensity, higher = more binding, comparable within an allelic series)"
same,binding signal,HOXA4 [8],"9.9 upbm affinity estimate (log intensity, higher = more binding, comparable within an allelic series)"
same,binding signal,ALX3 [22],"7.87 upbm affinity estimate (log intensity, higher = more binding, comparable within an allelic series)"
same,binding signal,ALX3 [23],"7.82 upbm affinity estimate (log intensity, higher = more binding, comparable within an allelic series)"
same,binding signal,HOXC9 [24],"9.76 upbm affinity estimate (log intensity, higher = more binding, comparable within an allelic series)"
same,binding signal,ALX3 [25],"7.73 upbm affinity estimate (log intensity, higher = more binding, comparable within an allelic series)"
same,binding signal,ALX1 [26],"6.67 upbm affinity estimate (log intensity, higher = more binding, comparable within an allelic series)"
same,binding signal,HOXA4 [14],"9.82 upbm affinity estimate (log intensity, higher = more binding, comparable within an allelic series)"
same,binding signal,ALX3 [27],"7.72 upbm affinity estimate (log intensity, higher = more binding, comparable within an allelic series)"
same,binding signal,HOXB6 [28],"9.05 upbm affinity estimate (log intensity, higher = more binding, comparable within an allelic series)"
GCGGACCC,binding signal,HOXA4 [1],"9.75 upbm affinity estimate (log intensity, higher = more binding, comparable within an allelic series)"
same,binding signal,ALX4 [29],"8.35 upbm affinity estimate (log intensity, higher = more binding, comparable within an allelic series)"
same,binding signal,ALX4 [30],"8.27 upbm affinity estimate (log intensity, higher = more binding, comparable within an allelic series)"
same,binding signal,HOXA4 [4],"9.74 upbm affinity estimate (log intensity, higher = more binding, comparable within an allelic series)"
same,binding signal,HOXA4 [8],"9.79 upbm affinity estimate (log intensity, higher = more binding, comparable within an allelic series)"
same,binding signal,HOXA4 [14],"9.89 upbm affinity estimate (log intensity, higher = more binding, comparable within an allelic series)"
GCACCACC,binding signal,HOXA4 [1],"9.87 upbm affinity estimate (log intensity, higher = more binding, comparable within an allelic series)"
same,binding signal,PAX4 [31],"9.27 upbm affinity estimate (log intensity, higher = more binding, comparable within an allelic series)"
same,binding signal,PAX4 [32],"9.29 upbm affinity estimate (log intensity, higher = more binding, comparable within an allelic series)"
same,binding signal,HOXA4 [4],"9.72 upbm affinity estimate (log intensity, higher = more binding, comparable within an allelic series)"
same,binding signal,PAX4 [33],"9.35 upbm affinity estimate (log intensity, higher = more binding, comparable within an allelic series)"
same,binding signal,PAX4 [34],"9.29 upbm affinity estimate (log intensity, higher = more binding, comparable within an allelic series)"
same,binding signal,HOXA4 [8],"9.72 upbm affinity estimate (log intensity, higher = more binding, comparable within an allelic series)"
same,binding signal,PAX4 [35],"9.28 upbm affinity estimate (log intensity, higher = more binding, comparable within an allelic series)"
same,binding signal,PAX4 [36],"9.35 upbm affinity estimate (log intensity, higher = more binding, comparable within an allelic series)"
same,binding signal,HOXA4 [14],"9.79 upbm affinity estimate (log intensity, higher = more binding, comparable within an allelic series)"

# Source: article PMC11006913
